Shown are actives, neighbours in structure and some others; about 9.4% of the full set was active somewhere.
SMN2 splice enh – increases expression of the SMN2 splice variant; HEK293 SMN2-luciferase splicing reporter, luminescence, 30-36 h; Potency, µM (doses to about 46.1 µM), inactives show at the highest dose activity change, positive = activation, usual class: activators; 210,000 tested, 2.8% active; note: % of control where 0% means no effect; nearly all actives have a fitted effect of over 55% in size
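qHTS luciferase splicing reporter: luminescence rises when SMN2 exon 7 is included in transfected HEK293 cells. Compound exposure lasted 30-36 h at 37C, with 4.5 mM final sodium butyrate as control, followed by a ONE-Glo read.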
NPC1 promoter act – NPC1 promoter activation; Huh7 NPC1 promoter luciferase reporter, 24 h; Potency, µM (titrated, usually from 9.22 µM), without a hit: at the highest dose activation, usual class: activators; 320,000 tested, 2.4% active; AID 485313; note: % of control where 0% means no effect; nearly all actives have a fitted effect of over 60% in size
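Luciferase expression driven by the NPC1 promoter was measured in stably transfected Huh7 cells after a 24 h compound incubation, using a luciferase reagent and a luminescence read.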
FLuc modulator – inhibits or activates purified firefly luciferase, miR-21 counter-screen | purified FLuc, Km substrates, luminescence inhibition | AID 588342 | P08659 | 360,000 tested, 6.9% active | Potency, µM (highest dose often 57.5 µM), for inactives: at the top dose activity change, negative = inhibition, hits mostly inhibitors;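 note: plate controls were vehicle for no effect and reference inhibitor for full effect; nearly all actives have a fitted effect of over 55% in size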
Target sequence (P08659 whole entry, looked up): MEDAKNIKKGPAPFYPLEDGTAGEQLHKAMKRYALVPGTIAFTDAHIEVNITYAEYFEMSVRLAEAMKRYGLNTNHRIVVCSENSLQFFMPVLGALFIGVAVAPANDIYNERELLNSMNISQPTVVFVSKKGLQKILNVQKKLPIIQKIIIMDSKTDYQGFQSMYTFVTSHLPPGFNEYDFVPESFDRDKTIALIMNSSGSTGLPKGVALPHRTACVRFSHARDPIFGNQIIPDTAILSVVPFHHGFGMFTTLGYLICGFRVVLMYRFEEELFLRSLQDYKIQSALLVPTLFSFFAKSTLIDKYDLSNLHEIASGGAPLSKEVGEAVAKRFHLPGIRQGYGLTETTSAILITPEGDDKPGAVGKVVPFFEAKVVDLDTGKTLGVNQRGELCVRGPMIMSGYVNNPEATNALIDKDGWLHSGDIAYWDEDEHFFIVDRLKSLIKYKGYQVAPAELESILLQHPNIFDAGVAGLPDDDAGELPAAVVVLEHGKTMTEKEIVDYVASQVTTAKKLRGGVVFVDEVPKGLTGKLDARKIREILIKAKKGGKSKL
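Biochemical qHTS of compounds, final roughly 60 µM downward over six points, against 10 nM purified firefly luciferase using Km concentrations of substrates (10 uM D-luciferin, 10 uM ATP) in Tris acetate pH 7.5 buffer; luminescence output.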
ELG1 repair inh – blocks ELG1-dependent DNA repair in HEK293T cells. HEK293T ELG1-luciferase reporter, luminescence, 16 h; DNA damage induced by 5-fluorouridine. Potency, µM (highest dose often 46.1 µM), without a hit: at the top dose activity change, negative = inhibition, most hits filed as inhibitors. 330,000 tested, 2.3% active; note: % is set by controls: 0 for no effect and ±100 for the full control effect; nearly all actives have a fitted effect of over 55% in size
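Step one: seed 2,000 cells per well. Step two: pin-transfer compound or DMSO alongside 5-fluorouridine. Step three: incubate 16 hr, 37 °C, 5% CO2. Step four: add ONE-Glo, wait 30 min, read luminescence.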
ELG1 genotoxic – induces genotoxicity in HEK293T cells with luciferase-tagged ELG1 | HEK293T ELG1-luciferase reporter, luminescence, 16 h | AID 504466 | Potency, µM (titrated, usually from 46 µM), for the others: at the highest dose activity change, positive = activation, most hits filed as activators | 330,000 tested, 1.3% active; note: % of control where 0% means no effect; nearly all actives have a fitted effect of over 60% in size
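Step 1: seed 2,000 HEK293T ELG1-luciferase cells per well. Step 2: add compound or DMSO, incubate 16 hr at 37 °C. Step 3: ONE-Glo, 30 min at room temperature, read luminescence.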
Rab9 promoter act – Rab9 promoter activation | 320,000 tested, 2.8% active | Potency, µM (titrated, usually from 9.22 µM), for the others: top-dose activation, negative = inhibition, actives largely listed as activators | AID 485297 | Huh7 Rab9 promoter-luciferase reporter, luminescence, 24 h; note: % of control where 0% means no effect; nearly all actives have a fitted effect of over 60% in size
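Cell-based reporter: Huh7 stable for Rab9 promoter-driven luciferase, plated in reduced-serum medium with 10% FBS at 1500 cells/well, compound-treated 24 h at 37 °C, luminescence read after 10 min reagent.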
ELG1 FLuc counter – luciferase inhibition in cell-free luciferin readout for ELG1 hits; shares compounds with ELG1 repair inh; cell-free firefly luciferase luminescence counter-screen, ViewLux; Potency, µM (highest dose often 46.1 µM), inactives show at the highest dose activity change, negative = inhibition, usual class: inhibitors; 350 tested, 3% active; note: % is set by controls: 0 for no effect and ±100 for the full control effect
ELG1-Luc inh – confirmation of human ELG1-dependent DNA repair inhibitors | shares compounds with ELG1 repair inh | HEK293T ELG1-luciferase levels, luminescence; cells co-treated with 5-fluorouridine | Potency, µM (titrated, usually from 46.1 µM), without a hit: at the top dose activity change, negative = inhibition, usual class: inhibitors | 670 tested, 68% active | AID 624248; note: % is set by controls: 0 for no effect and ±100 for the full control effect; nearly all actives have a fitted effect of over 55% in size
ELG1 MMS Luc – inhibits ELG1-dependent repair under MMS stimulation in HEK293T cells; shares compounds with ELG1 repair inh; 670 tested, 53% active; Potency, µM (series often up to 46.1 µM), for inactives: at the highest dose activity change, negative = inhibition, usual class: inhibitors; AID 624249; HEK293T luciferase-tagged ELG1 level, MMS stimulated; note: % is set by controls: 0 for no effect and ±100 for the full control effect; nearly all actives have a fitted effect of over 60% in size
ELG1 5FU viab – confirmation of ELG1 repair inhibitors: viability with 5FU | shares compounds with ELG1 repair inh | cell viability with 5-FU, ELG1-dependent repair | Potency, µM (titrated, usually from 46.1 µM), for the others: at the highest dose activity change, negative = viability loss, actives largely listed as cytotoxic | 670 tested, under 10 active;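 note: ELG1-luc HEK293T cells cotreated with 5-fluorouridine at 10 µM final; viability measured 16 h after compound addition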
ELG1 MMS cell – confirmation of ELG1 repair inhibitors: viability with MMS. shares compounds with ELG1 repair inh. Cell viability with MMS, ELG1-dependent DNA repair. Potency, µM (highest dose often 46.1 µM), without a hit: top-dose activity change, negative = viability loss, actives largely listed as cytotoxic. 670 tested, 33% active. AID 624251;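 note: ELG1-luc HEK293T cells co-treated with 10 µM MMS; viability read 16 h after compound addition; % is set by controls: 0 for no effect and ±100 for the full control effect; nearly all actives have a fitted effect of over 60% in size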
ELG1 unstim viab – unstimulated viability counter-screen for ELG1 repair hits | shares compounds with ELG1 repair inh | cell viability counter-screen, unstimulated, luminescence | Potency, µM (doses to about 45.9 µM), inactives show top-dose activity change, negative = loss of viability, most hits filed as cytotoxic | 900 tested, 8% active | AID 624252;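 note: compound exposure lasted 16 hours before reading; % is set by controls: 0 for no effect and ±100 for the full control effect; nearly all actives have a fitted effect of over 55% in size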
FLuc biochem – counter-screen for ELG1 repair inhibitors: firefly luciferase inhibition | 350 tested, 10% active | purified firefly luciferase, luminescence counter-screen | shares compounds with ELG1 repair inh | Potency, µM (highest dose often 57.5 µM), without a hit: at the highest dose activity, negative = inhibition, actives largely listed as inhibitors; note: % is set by controls: 0 for no effect and ±100 for the full control effect
Active calls of the source: *; ? = inconclusive; . = no result shown. Calls come from the whole dose curve; as a rule, active = well fitted curve in the direction sought with a large enough effect; inconclusive = small, poorly fitted or top-dose-only effect, or another doubt; inactive = no such curve, though single readings can be large; an effect the other way counts as inactive or inconclusive. Potency is the fitted concentration of half-maximal effect.

SMILES | SMN2 splice enh | NPC1 promoter act | FLuc modulator | ELG1 repair inh | ELG1 genotoxic | Rab9 promoter act | ELG1 unstim viab | others
COc1cccc(C(=O)N/N=c2\oc3c(OC)cccc3cc2C(=O)NCc2ccccc2)c1 | -20% | 7% | 5% | 4.1µM* | 7% | 3% | -13% | ELG1-Luc inh=2.2µM*;ELG1 MMS Luc=?;ELG1 5FU viab=?;ELG1 MMS cell=4%
Cc1ccc2nsnc2c1S(=O)(=O)N(Cc1cc2cccc(C)c2[nH]c1=O)CC1CCCO1 (centres undefined) | -6% | -1% | -2% | 2.3µM* | -23% | -14% | ? | ELG1-Luc inh=?;ELG1 MMS Luc=7.9µM*;ELG1 5FU viab=5%;ELG1 MMS cell=-16%
Cc1ccc(C)c(NC(=O)c2cnc3sc(N4CCOCC4)nn3c2=O)c1 | . | . | -1% | . | . | . | .
COc1cc(O)c2c(c1)OC(C)(C)CC2=O | -8% | -1% | -2% | -1% | -1% | -4% | .
COc1ccc(CNC(=O)c2cccc(S(=O)(=O)N3CCN(c4ccc(F)cc4)CC3)c2)cc1 | . | -10% | 5% | 3.3µM* | -2% | -9% | ? | ELG1-Luc inh=14µM*;ELG1 MMS Luc=16µM*;ELG1 5FU viab=7%;ELG1 MMS cell=13µM*
COC(=O)c1ccccc1NC(=O)Cn1c(=O)n(CCCC(=O)NCCc2ccc(OC)c(OC)c2)c(=O)c2ccccc21 | 0% | . | -11% | . | . | . | .
CN(C)N=Nc1ccc(/C=C2\C=Cc3ccccc32)cc1 | . | . | . | . | . | . | -2%
COc1ccc(C(=O)Nc2cc3c(cc2N2CCCCC2)n(C)c(=O)n3C)cc1OC | . | 0% | -1% | -7% | ? | -1% | 0% | ELG1 FLuc counter=100%;ELG1-Luc inh=?;ELG1 MMS Luc=9%;ELG1 5FU viab=?;ELG1 MMS cell=-2%;FLuc biochem=-2%
Cc1ccc(C)c(N2CCN(C(=O)CCS(=O)(=O)c3ccc4c(c3)NC(=O)C(C)S4)CC2)c1 (centres undefined) | . | -28% | 4% | 4.6µM* | -13% | -35% | ? | ELG1-Luc inh=13µM*;ELG1 MMS Luc=2µM*;ELG1 5FU viab=?;ELG1 MMS cell=2µM*
Brc1ccccc1/C=N/Nc1ccccn1 | ? | 1% | ? | ? | ? | 19% | .
CN(C(=O)CC1C(=O)NCCN1Cc1ccc(F)c(F)c1)C1CCOCC1 (centres undefined) | . | -4% | 0% | 10% | 0% | -3% | .

Assay outcomes deposited in PubChem by National Center for Advancing Translational Sciences (NCATS).
